Reference: PubChem BioAssay

Tests used:
[1] = system: Human papillomavirus type 1a protein E7 (residues 44-93); assay: HPV1a E7 fragment binders on microarrays, primary screen, biochemical, small-molecule microarray, residues 44-93, 635 nm fluorescence (AID 1108); settings: small-molecule microarray binding, fluorescence 635 nm; higher = more signal;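 further: E7 fragment applied at 1 µg/mL in TBST for 1 h at 4 C; score combines spot fluorescence with its signal to noise ratio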
[2] = modulators of HCV replicon luciferase signal, primary screen, HCV replication inhibitor project, Huh7 cells, luciferase reporter (AID 1109); settings: 48 h, higher = more signal;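 further: huh7 hepatoma cells harbouring a luciferase neomycin HCV replicon reporter; luciferase luminescence as measure of HCV replicon replication; test concentration not given here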
[3] = target: Left-right determination factor 2 (Homo sapiens) (UniProt O00292); assay: LEFTY2 binders on small-molecule microarrays, primary screen, biochemical, small-molecule microarray, 635 nm fluorescence scan (AID 1110); settings: LEFTY2 binding, higher = more signal
[4] = target: Calmodulin-1 (Homo sapiens) (UniProt P0DP23); assay: CALM1 binders on microarrays, EGTA buffer, profiling panel, biochemical, small-molecule microarray, Cy5-labelled CALM1 (AID 1111); settings: Cy5-CALM1 binding fluorescence, higher = more signal;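 further: labelled calmodulin applied in Tris saline Tween buffer holding calcium plus EGTA and DTT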
[5] = target: Calmodulin-1 (Homo sapiens) (UniProt P0DP23); assay: calcium-bound CALM1 binders on microarrays, profiling panel, artefact control for SMM control-protein annotation, biochemical, small-molecule microarray, Cy5-labelled CALM1, plus calcium (AID 1112); settings: Cy5-CALM1 binding fluorescence, higher = more signal;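 further: score merges spot fluorescence with signal to noise from triplicate slides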
[6] = small-molecule microarray binders of probe aWnt5a, primary screen, biochemical, biotinylated probe, 635/667 nm fluorescence (AID 1113); settings: higher = more signal;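 further: score merges 667 nm fluorescence intensity with signal-to-noise per printed feature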
[7] = small-molecule microarray binders of probe aShh, primary screen, biochemical, biotinylated probe, 635/667 nm fluorescence (AID 1114); settings: higher = more signal;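 further: probe is biotin-labelled aShh protein from a stem cell growth factor screen; measures binding of labelled protein to compounds printed on the slide; score merges feature fluorescence at 667 nm with signal-to-noise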
[8] = small-molecule microarray binders of probe aNog, primary screen, biochemical, biotinylated probe, 635/667 nm fluorescence (AID 1115); settings: higher = more signal;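 further: probe is biotinylated aNog protein used at 0.15 µg/mL for 1 h at 4 C; z-score combines 667 nm fluorescence of each spot with its signal to noise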
[9] = target: Torsin-1A-interacting protein 1 (Homo sapiens) (UniProt Q5JTV8); assay: LAP1 binders from COS7 cell lysate, primary screen, small-molecule microarray, 635/667 nm fluorescence (AID 1116); settings: COS7-hLAP1 lysate binding, 635 nm fluorescence, higher = more signal
[10] = target: Alpha-bungarotoxin (Bungarus multicinctus) (UniProt P60615); assay: alpha-bungarotoxin binders on microarray, profiling panel, artefact control for SMM control protein annotation, biochemical, small-molecule microarray, Alexa647 label, 635/667 nm fluorescence (AID 1117); settings: alpha-BTX-A647 binding fluorescence, higher = more signal
Sequence of Alpha-bungarotoxin (Bungarus multicinctus) (P60615 whole entry, looked up): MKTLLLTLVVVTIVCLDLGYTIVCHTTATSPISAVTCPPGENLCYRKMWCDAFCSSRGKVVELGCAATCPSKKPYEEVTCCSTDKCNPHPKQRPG

Sequence of Left-right determination factor 2 (Homo sapiens) (O00292 whole entry, looked up): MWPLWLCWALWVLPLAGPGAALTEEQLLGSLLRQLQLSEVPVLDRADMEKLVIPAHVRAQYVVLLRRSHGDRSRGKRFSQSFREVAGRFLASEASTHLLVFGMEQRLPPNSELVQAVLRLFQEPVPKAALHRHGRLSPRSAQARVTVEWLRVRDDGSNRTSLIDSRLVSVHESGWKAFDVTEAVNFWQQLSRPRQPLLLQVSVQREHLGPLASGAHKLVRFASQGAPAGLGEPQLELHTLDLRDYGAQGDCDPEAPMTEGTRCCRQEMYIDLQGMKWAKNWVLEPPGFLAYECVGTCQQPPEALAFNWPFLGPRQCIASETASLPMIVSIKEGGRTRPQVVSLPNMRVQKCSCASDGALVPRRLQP
Sequence of Torsin-1A-interacting protein 1 (Homo sapiens) (Q5JTV8 whole entry, looked up): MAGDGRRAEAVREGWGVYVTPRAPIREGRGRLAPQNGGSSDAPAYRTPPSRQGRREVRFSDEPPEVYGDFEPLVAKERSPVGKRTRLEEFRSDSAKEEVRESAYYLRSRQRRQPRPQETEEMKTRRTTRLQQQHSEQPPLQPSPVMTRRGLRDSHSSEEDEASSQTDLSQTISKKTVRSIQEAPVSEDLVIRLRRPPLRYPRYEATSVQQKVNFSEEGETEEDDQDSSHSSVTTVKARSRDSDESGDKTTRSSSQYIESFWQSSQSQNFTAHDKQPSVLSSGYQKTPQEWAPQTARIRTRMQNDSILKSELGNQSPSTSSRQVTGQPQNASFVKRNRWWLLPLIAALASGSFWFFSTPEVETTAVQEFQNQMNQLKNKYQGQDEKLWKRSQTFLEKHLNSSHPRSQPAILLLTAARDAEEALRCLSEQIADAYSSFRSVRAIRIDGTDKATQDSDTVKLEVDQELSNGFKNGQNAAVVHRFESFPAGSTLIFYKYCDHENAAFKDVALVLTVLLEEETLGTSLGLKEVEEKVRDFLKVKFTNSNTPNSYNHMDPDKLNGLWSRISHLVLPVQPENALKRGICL

| SMILES | composite z-score [1] | z-score [2] | composite z-score [3] | composite z-score [4] | composite z-score [5] | composite z-score [6] | composite z-score [7] | composite z-score [8] | composite z-score [9] | composite z-score [10] |
| --- | --- | --- | --- | --- | --- | --- | --- | --- | --- | --- |
| C=C[C@H](CO[Si](CC)(CC)CC)N(Cc1ccc(OC(C)=O)c(OC)c1)S(=O)(=O)c1ccc(Br)cc1 | 1.15 | -3.27 | 0.537 | 1.41 | 0.67 | 0.101 | -0.057 | 0.0481 | 1.12 | 1.23 |
| CC(C)C(=C=CC[C@@H](O)c1ccc(OCCO)cc1)C[C@@H](O)COCc1ccccc1 | 0.702 | -0.453 | 0.164 | -0.774 | -0.918 | 0.505 | -0.0553 | 0.526 | 1.51 | 0.119 |
| [N-]=[N+]=Nc1ccccc1[C@@H]1OC(c2ccc(OCCCO)cc2)=N[C@]1(Cc1ccccc1)C(=O)N1CCOCC1 | 1.44 | -1.41 | 0.425 | 1.65 | 0.959 | 0.72 | 0.315 | 0.314 | 1.21 | 1.3 |
| COCCOC(=O)N1C(=O)[C@@]2(c3cc(C#CCCO)ccc31)[C@H](C(=O)N1CCCCCCC1)[C@H]1C(=O)O[C@H](c3ccccc3)[C@H](c3ccccc3)N1[C@@H]2c1ccc(OCCO)cc1 | 1.39 | -0.616 | 1.01 | 2.13 | 1.05 | 0.933 | 0.953 | 1.99 | 3.97 | 2.01 |
| C=C[C@H](C)[C@@H](OC(=O)Nc1ccc(OC)cc1)c1ccc(O)c2ccccc12 | -0.626 | -3.43 | -0.239 | -0.582 | -0.461 | -0.178 | 0.318 | 0.152 | 0.534 | -0.177 |
| CCCC[C@@H]1C[C@H]1[C@@H](NC(=O)c1ccco1)c1ccc(-c2ccccc2)cc1 | 0.114 | -0.971 | 0.0023 | -0.179 | 0.0765 | 0.0916 | 0.104 | 0.376 | 0.425 | 0.0932 |
| COc1ccccc1CN1C(=O)c2ccccc2[C@@H](C(=O)NC2CC2)[C@@H]1c1ccc(CO)cc1 | 0.0772 | -1.3 | 0.57 | 0.522 | -0.779 | -0.0512 | 0.257 | -0.519 | 0.0469 | 1.3 |
| C[C@@]1([C@@H](NC(=O)c2ccc(-c3ccccc3)cc2)c2ccc(Cl)cc2)C[C@H]1C1CCCCC1 | 1.34 | -1.18 | 0.279 | 1.42 | 1.2 | 0.0879 | 0.603 | 1.03 | 0.667 | 1.17 |
| CNS(=O)(=O)c1ccc(C)cc1 | 0.899 | -0.376 | 0.804 | -0.206 | -0.263 | -0.169 | -0.504 | -0.138 | -0.312 | 0.514 |
| CN(C)CCCCCCNC(=O)[C@@H]1C[C@@H]2C(=O)N[C@@H](Cc3ccccc3)C(=O)N2[C@@H]1c1ccc(O)cc1 | 1.13 | 2.17 | 1.02 | -0.565 | -1.14 | -0.0425 | 0.0668 | 0 | 1.32 | 2.47 |
| COc1ccc(C#Cc2ccc3c(c2)[C@]2(C(=O)N3)[C@H](C(=O)NC[C@H](O)c3ccccc3)[C@H]3C(=O)O[C@H](c4ccccc4)[C@H](c4ccccc4)N3[C@@H]2c2ccc(O)cc2)cc1 | 1.43 | -1.38 | 0.559 | 1.04 | -0.064 | 0.0952 | 0.0723 | 0.277 | 1.06 | 1.72 |
| CCOC(=O)C[C@H]1[C@H](OC(=O)c2ccc(-c3ccccc3)cc2)[C@@H](NC(=O)Cc2ccc(OC)cc2)c2cc(OCCCO)ccc2N1C(=O)c1ccccc1 | 0.269 | -0.898 | -0.458 | 0.211 | 0.0935 | -0.0643 | -0.17 | -0.306 | 0.294 | 0.582 |
| COC(=O)C[C@H]1O[C@]2(C(=O)N(C)c3ccccc32)[C@@H](C)[C@@H]1[Si](C)(C)F | 0.882 | 0.0456 | 0.392 | 0.0461 | -0.389 | -0.0472 | 0.23 | -0.357 | 0.239 | -0.0089 |
| O=C(c1ccccc1)N1C(=O)[C@@]2(Cc3ccccc31)N=C(c1ccc(OCCCO)cc1)O[C@H]2c1ccccc1 | 1.03 | -2.77 | 0.643 | 0.661 | -0.502 | 0.0919 | -0.369 | 1.57 | 1.61 | 0.902 |
| [N-]=[N+]=Nc1ccccc1[C@H]1OC(c2ccc(OCCCO)cc2)=N[C@@]1(CCS(=O)(=O)c1ccccc1)C(N)=O | 0.321 | -0.268 | -0.154 | 1.41 | 0.389 | 0.161 | 0.117 | -0.939 | 1.71 | 1.92 |
| C=C[C@H](CO)NS(=O)(=O)c1ccc(Br)cc1 | 1.05 | 0.109 | 0.375 | 0.158 | -0.268 | -0.096 | -0.2 | -0.266 | 0.306 | 0.275 |
| C=CCOC(=O)[C@H]1[C@@H]2C(=O)O[C@@H](c3ccccc3)[C@@H](c3ccccc3)N2[C@@H](c2ccc(OCCOC(=O)[C@H]3C[C@H]4C(=O)N[C@@H](CCCCNC(C)=O)C(=O)N4[C@H]3c3cccc(OCCO)c3)cc2)[C@]12C(=O)Nc1ccccc12 | 1.36 | -1.47 | 0.578 | 2.53 | -0.0073 | -0.101 | 0.13 | 0.0588 | 1.22 | 0.977 |
| CN1C(=O)C2C=CC(C(O)c3ccccc3)N(N(c3ccccc3)c3ccccc3)C2C1=O (stereo not given) | -0.364 | -0.442 | 0.618 | -0.315 | -0.717 | 0.0181 | -0.0904 | 0.235 | 0.911 | 0.514 |
| COCCCNC(=O)[C@@]1(C)c2ccccc2C(=O)N(C(C)C)[C@H]1c1ccc(CO)cc1 | 0.761 | -0.659 | 0.577 | -0.342 | -0.574 | -0.152 | -0.01 | -0.0247 | 0.999 | 0.547 |
| COc1cc2c(cc1O)C(c1cccs1)N(C)CC2 (stereo not given) | -1.61 | 0.159 | -0.496 | -0.705 | 0.423 | -0.126 | -0.2 | -0.215 | -0.205 | -0.759 |
| CC(C)NC(=O)[C@@]1(c2ccc([N+](=O)[O-])cc2)CC(=O)N(C2CCCCC2)[C@@H]1c1ccc(CO)cc1I | 0.621 | -2.16 | -0.159 | 0.249 | 0.272 | 0.0375 | -0.189 | 0.176 | 0.707 | -0.174 |
